Source: PubChem BioAssay (NCATS)
Several values for one entry are separate records, joined by “and”; a condition that tells them apart may be missing. Identical values can stand only once. Inconclusive results are not listed. Activity calls are given as the source filed them. Unless noted, calls follow the shape of the dose curve; as a rule, active = well fitted curve in the direction sought with a large enough effect; inconclusive = small, poorly fitted or top-dose-only effect, or another doubt; inactive = no such curve, though single readings can be large; an effect the other way counts as inactive or inconclusive.

Experiments:
[1] = qHTS Assay for Identification of Small Molecule Agonists for Thrombopoietin (TPO) Signaling Pathway (AID 917); settings: TPO signaling pathway reporter cells, agonist qHTS; series mostly up to 38.5 µM; also: % is scaled to controls: 0 for no effect and ±100 for the full control effect
Summary of the method: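 Cell-based luciferase reporter screen. Mouse Ba/F3 line stably expressing human TPO receptor; IL-3 removed overnight before plating. Co-treatment with compound and EC50 TPO (26 pM), 24 hrs at 37 C, then luminescence.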

[2] = biological target: Muscarinic acetylcholine receptor M1 (Rattus norvegicus) (UniProt P08482); assay: qHTS Assay for Antagonists of Acetylcholine Muscarinic M1 Receptor: Kinetic Measurement of Intracellular Calcium Response (AID 943); settings: M1-expressing cells, kinetic intracellular calcium fluorescence; series mostly up to 35.3 µM; also: potency is read from the fitted curve at half-maximal effect; nearly all actives have a fitted effect of over 75% in size
Summary of the method: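 Read-out: peak over basal Fluo-4 fluorescence, kinetic at 1 Hz for 4 min after EC80 carbachol (100 nM final). Rat M1-CHO cells, dye loaded 1 h at 37C, compound added 10 min before agonist.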

[3] = biological target: Muscarinic acetylcholine receptor M1 (Rattus norvegicus) (UniProt P08482); assay: qHTS Assay for Antagonists of Acetylcholine Muscarinic M1 Receptor: Measurement of IP-One Response (AID 944); settings: CHO-M1 cells, IP-One HTRF, antagonist mode; series mostly up to 46.1 µM; also: potency is read from the fitted curve at half-maximal effect; nearly all actives have a fitted effect of over 75% in size
Summary of the method: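 Read-out: HTRF competition between d2-IP1 and Eu-cryptate anti-IP1 antibody, emission 620 and 665 nm. Stimulus was carbachol, EC80 (200 nM), for 30 min in M1-CHO cells (rat receptor), after 10 min compound pre-treatment.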

[4] = biological target: Pyruvate kinase (Leishmania mexicana) (UniProt Q27686); assay: qHTS Validation Assay for Inhibitors of Leishmania Mexicana Pyruvate Kinase (AID 945);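 also: 0% = DMSO only neutral control wells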; settings: purified L. mexicana pyruvate kinase, enzyme activity, E451W mutant enzyme; series mostly up to 57.5 µM
Summary of the method: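 Luminescent ATP detection (PKLight) after a 1 h room-temperature reaction of 0.2 nM LmPYK E451W mutant with 0.5 mM PEP and 0.1 mM ADP at pH 7.2. Activity is normalized to DMSO-only control wells.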

[5] = biological target: Pyruvate kinase PKM (Homo sapiens) (UniProt P14618); assay: qHTS Assay for Activators of Human Muscle Pyruvate Kinase (AID 954; active = well fitted curve in the direction sought with a large enough effect, not every such curve was filed as active;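 also: 0% = uninhibited enzyme and -100% = no enzyme or full thiadiazolimine inhibition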); settings: purified human muscle pyruvate kinase, luciferase-coupled luminescence, 1 h; series mostly up to 57.5 µM
Summary of the method: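 Compound pinned into substrate mix (0.5 mM PEP, 0.1 mM ADP), then 0.1 nM PKM2 added; 1 h, RT. Stop/detection luciferase reagent added, luminescence read. Normalized to no-inhibition and no-enzyme or reference-inhibitor controls.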

[6] = biological target: Alpha-galactosidase A (Homo sapiens) (UniProt P06280); assay: Counterscreen for Glucocerebrosidase Inhibitors: qHTS Assay for Human alpha-Galactosidase at pH 4.5 (AID 992); settings: purified enzyme, fluorogenic substrate; series mostly up to 76.9 µM; also: 0% is about no effect
Summary of the method: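 Steps: enzyme (2 nM final), then compound across 0.7 nM to 77 uM, then 80 uM fluorogenic galactopyranoside substrate; incubate 20 min at room temperature; quench at pH 10; measure fluorescence at 365/440 nm.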

[7] = biological target: alpha-glucosidase (Oryza sativa, rice) (UniProt Q653V4); assay: Counterscreen for Glucocerebrosidase Inhibitors: qHTS Assay for Rice alpha-Glucosidase at pH 5.0 (AID 997); settings: rice alpha-glucosidase enzyme activity; series mostly up to 76.9 µM;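 also: 0% = full activity with enzyme and -100% = basal without enzyme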
Summary of the method: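 Endpoint fluorogenic assay at pH 5.0: compounds (0.7 nM to 77 uM) titrated against 4 nM rice enzyme and 400 uM 4-MU-alpha-glucoside for 20 min at room temperature; NaOH/glycine stop, read ex 365/em 440 nm, Hill-fitted AC50.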

[8] = Cell Viability - HepG2 (AID 433; calls by dose curve;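 also: potency is read from the fitted curve at half-maximal effect; potency for ATP loss meaning cytotoxicity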); settings: qHTS
Summary of the method: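 Read-out is luciferase-based quantitation of cellular ATP as a measure of viable HepG2 cells after 40 h treatment at 37 °C. Signal decrease is scaled between DMSO-only and 100 uM tamoxifen controls, with AC50 fitted by the Hill equation.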

[9] = Cell Viability - HUV-EC-C (AID 542); settings: HUV-EC-C endothelial cell viability, qHTS; series mostly up to 92.2 µM; also: potency is read from the fitted curve at half-maximal effect; nearly all actives have a fitted effect of over 35% in size
Summary of the method: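 Luminescent ATP read-out (CellTiter-Glo, 20 min room temperature) after 40 hr compound treatment of HUV-EC-C cells at 37 °C. Concentration-response data fitted with the standard Hill equation to give AC50; tamoxifen and doxorubicin served as positive controls.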

[10] = Cell Viability - Mesenchymal (AID 546); settings: mesenchymal cells viability, qHTS; series mostly up to 91.7 µM;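 also: cells exposed to compound for 40 hours before reading; 0% = DMSO only and -100% = 100 µM tamoxifen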
Summary of the method: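 Human renal mesenchymal cells (glomerulus-derived), 1000 cells/well, 5 hr 37 °C pre-incubation; compound 40 hr, 37 °C; CellTiter-Glo, 20 min RT; luminescence; AC50 via Hill equation.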

[11] = MultiTox-Fluor Cytotoxicity Assay - LYMP1-003 - Live Cells (AID 962); settings: LYMP1-003 lymphoblastoid cells, MultiTox-Fluor live-cell protease fluorescence; series mostly up to 92.2 µM;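 also: cells exposed to compound for 16 hours at 37 °C; 0% = DMSO only and full loss = 92 µM tetraoctylammonium bromide; cytotoxic hits lower the live-cell protease signal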
Summary of the method: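 Readout: live-cell fluorescence (Ex/Em=405/510) from GF-AFC cleavage after 60 min MultiTox-Fluor reagent at room temperature. Lymphoblastoid LYMP1-003 cells, 16 hr compound treatment, 37 C. Concentration-response fitted to standard Hill equation for AC50.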

[12] = Cell Viability - LYMP2-004 (AID 966); settings: LYMP2-004 lymphoblastoid cell viability, qHTS; series mostly up to 92.2 µM;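 also: plate controls were DMSO only for no effect and tetraoctylammonium bromide control for full effect; nearly all actives have a fitted effect of over 65% in size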
Summary of the method: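 Luminescent ATP read-out (CellTiter-Glo, 30 min RT) after 24 hr compound exposure at 37 C; 2500 lymphoblastoid cells/well, complete medium. Decrease in ATP = cytotoxicity; AC50 from standard Hill model.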

[13] = Cell Viability - LYMP2-005 (AID 967); settings: LYMP2-005 lymphoblastoid cell viability; series mostly up to 92.2 µM;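 also: cells exposed to compound for 24 h at 37 °C; plate controls were DMSO only for no effect and 92 µM tetraoctylammonium bromide control for full effect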
Summary of the method: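 Acute cytotoxicity is scored as a concentration-dependent drop in intracellular ATP in human lymphoblastoid LYMP2-005 cells after 24 h compound treatment. ATP is quantified by luciferase luminescence, and AC50 is derived by Hill-equation modelling.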

[14] = Cell Viability - LYMP2-022 (AID 987); settings: LYMP2-022 lymphoblastoid cell viability; series mostly up to 92.2 µM;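 also: 0% = DMSO alone and full effect = tetraoctylammonium bromide at 92 µM; nearly all actives have a fitted effect of over 55% in size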
Summary of the method: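 Luminescent ATP read-out (CellTiter-Glo, 30 min, RT) after 24 hr, 37 C compound exposure of 2500 human lymphoblastoid cells/well in complete medium. Cytotoxicity taken as concentration-dependent ATP loss; AC50 from standard Hill equation.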

[15] = biological target: Tumor necrosis factor (Homo sapiens) (UniProt P01375); assay: qHTS assay to identify small molecules that stimulate Tumor Necrosis Factor-alpha (TNF-alpha) secretion (AID 651757; active = well fitted curve in the direction sought with a large enough effect in the signal ratio; the % refers to the signal ratio; also: 0% is about no effect); settings: Human cells, HTRF 665/615 ratio; series mostly up to 92.2 µM
Summary of the method: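 THP-1 cells, 3000/well; compound 17 hrs, 37 C; add cryptate/XL665 anti-TNF-alpha antibody pair; 3 hr RT; TR-FRET (HTRF) read of secreted TNF-alpha. Quantitative HTS format.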

[16] = qHTS assay to identify small molecules that stimulate interleukin-8 (IL-8) secretion (AID 651758; active = well fitted activation curve with a large enough effect in the signal ratio; the % refers to the signal ratio; also: 0% is about no effect); settings: HTRF ratio (665/615); series mostly up to 92.2 µM
Summary of the method: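 Compounds are added to THP-1 cells (2000 per well) and left 16 hrs at 37 C. A labeled anti-IL-8 antibody pair is then added, and IL-8 secretion is measured by time-resolved FRET after 1-3 hrs at room temperature.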

[17] = Cell Viability - BJ (AID 421; calls by dose curve;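 also: potency is read from the fitted curve at half-maximal effect; cells exposed to compound for 40 hours at 37 °C before readout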); settings: BJ fibroblast viability, qHTS
Summary of the method: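 Normal human BJ foreskin fibroblasts, 1500/well in complete medium, treated 40 hr at 37 °C. Cellular ATP by CellTiter-Glo luminescence; normalized to DMSO and 100 uM tamoxifen, AC50 from Hill fit.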

[18] = Cell Viability - SK-N-SH (AID 435; calls by dose curve;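 also: potency is read from the fitted curve at half-maximal effect; compound exposure lasted 40 h at 37 °C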); settings: SK-N-SH neuroblastoma cell viability qHTS
Summary of the method: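 Luminescent ATP signal served as the viability read-out after 40 hours of compound treatment of human neuroblastoma SK-N-SH cells. Concentration-response data, scaled between DMSO and 100 uM tamoxifen, gave AC50 values by standard Hill modeling.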

[19] = Cell Viability - N2a (AID 540); settings: N2a mouse neuroblastoma cell viability; at 92.2 µM (top of the series);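 also: cells exposed to compound for 40 h at 37 °C; plate controls were DMSO alone for no effect and tamoxifen control for full effect; nearly all actives have a fitted effect of over 45% in size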
Summary of the method: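 N2a mouse neuroblastoma, 1500 cells/well, 5 hr settle; compound 40 hr, 37 °C; CellTiter-Glo 20 min RT; luminescence; Hill-fit AC50.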

[20] = Cell Viability - NIH 3T3 (AID 541); settings: NIH 3T3 cell viability, qHTS; activity change, negative = cytotoxicity: at 92.2 µM (top of the series); also: potency is read from the fitted curve at half-maximal effect; nearly all actives have a fitted effect of over 25% in size
Summary of the method: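 qHTS format; 40 hr compound exposure, 37 °C; CellTiter-Glo luminescence (cellular ATP) read-out after 20 min at RT. Decrease in ATP = cytotoxicity; AC50 from standard Hill fit.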

Muscarinic acetylcholine receptor M1 (Rattus norvegicus), sequence (P08482 whole entry, looked up): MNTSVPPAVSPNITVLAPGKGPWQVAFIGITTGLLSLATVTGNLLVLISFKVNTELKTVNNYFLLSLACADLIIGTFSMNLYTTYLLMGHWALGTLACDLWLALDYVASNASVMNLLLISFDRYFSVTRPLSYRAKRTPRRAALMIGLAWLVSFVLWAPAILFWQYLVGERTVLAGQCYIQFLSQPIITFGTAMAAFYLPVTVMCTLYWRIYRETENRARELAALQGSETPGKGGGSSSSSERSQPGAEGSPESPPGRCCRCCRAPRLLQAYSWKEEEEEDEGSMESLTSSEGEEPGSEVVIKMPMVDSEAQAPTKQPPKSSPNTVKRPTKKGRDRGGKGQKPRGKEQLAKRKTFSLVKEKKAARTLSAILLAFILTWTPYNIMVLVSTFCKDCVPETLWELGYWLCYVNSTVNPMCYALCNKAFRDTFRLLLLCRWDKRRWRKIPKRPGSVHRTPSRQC
Alpha-galactosidase A (Homo sapiens), sequence (P06280 whole entry, looked up): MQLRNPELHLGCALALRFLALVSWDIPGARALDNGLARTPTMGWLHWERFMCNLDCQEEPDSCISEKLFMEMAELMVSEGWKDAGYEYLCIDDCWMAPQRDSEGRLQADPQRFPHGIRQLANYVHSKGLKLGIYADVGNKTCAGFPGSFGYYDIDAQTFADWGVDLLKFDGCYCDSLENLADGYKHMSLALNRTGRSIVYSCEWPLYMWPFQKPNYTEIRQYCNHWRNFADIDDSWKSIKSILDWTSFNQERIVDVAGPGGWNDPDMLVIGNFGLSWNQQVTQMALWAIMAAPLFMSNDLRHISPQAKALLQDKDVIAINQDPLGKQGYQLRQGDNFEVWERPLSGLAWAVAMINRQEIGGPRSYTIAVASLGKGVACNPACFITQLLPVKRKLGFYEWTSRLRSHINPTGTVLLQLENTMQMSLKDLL
Pyruvate kinase PKM (Homo sapiens), sequence (P14618 whole entry, looked up): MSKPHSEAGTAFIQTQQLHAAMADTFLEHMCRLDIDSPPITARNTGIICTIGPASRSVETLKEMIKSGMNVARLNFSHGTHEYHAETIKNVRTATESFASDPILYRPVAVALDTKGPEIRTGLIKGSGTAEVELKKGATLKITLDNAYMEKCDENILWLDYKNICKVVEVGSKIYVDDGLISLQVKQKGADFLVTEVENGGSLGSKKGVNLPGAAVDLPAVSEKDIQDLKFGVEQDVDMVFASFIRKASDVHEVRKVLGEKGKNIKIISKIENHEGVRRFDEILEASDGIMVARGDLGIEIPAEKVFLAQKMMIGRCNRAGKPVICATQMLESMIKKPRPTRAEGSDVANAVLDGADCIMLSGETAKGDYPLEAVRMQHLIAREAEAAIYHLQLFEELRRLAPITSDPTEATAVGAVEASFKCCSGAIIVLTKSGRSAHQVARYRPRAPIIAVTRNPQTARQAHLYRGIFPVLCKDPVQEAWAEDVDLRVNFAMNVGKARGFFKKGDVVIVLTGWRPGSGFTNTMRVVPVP
Pyruvate kinase (Leishmania mexicana), sequence (Q27686 2-499 E452W): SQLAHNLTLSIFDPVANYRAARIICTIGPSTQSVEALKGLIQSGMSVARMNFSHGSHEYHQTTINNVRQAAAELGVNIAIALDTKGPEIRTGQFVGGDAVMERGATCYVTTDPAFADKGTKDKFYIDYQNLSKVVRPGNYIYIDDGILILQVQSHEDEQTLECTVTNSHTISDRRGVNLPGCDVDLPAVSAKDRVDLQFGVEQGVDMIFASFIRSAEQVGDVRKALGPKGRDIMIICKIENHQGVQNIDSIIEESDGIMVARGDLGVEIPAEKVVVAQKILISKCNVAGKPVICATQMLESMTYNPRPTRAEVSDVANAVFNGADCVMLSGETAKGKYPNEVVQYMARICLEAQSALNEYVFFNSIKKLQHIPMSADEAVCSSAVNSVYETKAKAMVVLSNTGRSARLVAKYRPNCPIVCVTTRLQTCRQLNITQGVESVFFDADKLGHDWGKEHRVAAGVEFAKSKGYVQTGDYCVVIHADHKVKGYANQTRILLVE
Tumor necrosis factor (Homo sapiens), sequence (P01375 whole entry, looked up): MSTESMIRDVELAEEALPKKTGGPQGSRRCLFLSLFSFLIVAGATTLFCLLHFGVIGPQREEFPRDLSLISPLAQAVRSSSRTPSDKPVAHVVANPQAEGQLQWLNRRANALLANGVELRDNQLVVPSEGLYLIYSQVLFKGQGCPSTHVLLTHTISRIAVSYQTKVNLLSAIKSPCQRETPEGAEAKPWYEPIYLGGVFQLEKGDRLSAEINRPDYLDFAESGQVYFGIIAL

CC(C)N(CC[C@@](C(N)=O)(c1ccccc1)c1ccccn1)C(C)C
inactive: outcome [1] | Potency [4] | outcome [5] | outcome [6] | outcome [7]
active: Potency [2] 4.47 µM and 3.98 µM | Potency [3] 5.62 µM and 6.31 µM

CCCCCCCCCc1ccc(O)cc1
inactive: Potency [8] > 92 µM | outcome [10] | Potency [11] | Potency [12] | Potency [13] | Potency [14] | outcome [15] | Potency [16]
active: Potency [9] 31.6 µM

O=C1C(Cl)=C(Cl)C(=O)C(Cl)=C1Cl
active: Potency [17] 50.5 µM | Potency [18] 40.5 µM | activity change, negative = cytotoxicity [19] -88.2% | Potency [20] 31.6 µM
